The nature of assay [1]: compounds binding Alexa647 anti-His antibody – biochemical, small-molecule microarray, 635 nm fluorescence, artefact control for SMM control protein annotation, primary screen (AID 1128).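 Note: score merges feature fluorescence with signal-to-noise for each printed compound spot.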 Conditions: higher = more signal.
In assay [2] the test system is Human papillomavirus type 1a E7 protein (residues 1-88). Put plainly: HPV1a E7 small-molecule binders, primary screen, biochemical, small-molecule microarray, residues 1-88, 635 nm (AID 1129). The settings on record: small-molecule microarray binding, fluorescence 635 nm; higher = more signal.
For assay [3], the target named is Focal adhesion kinase 1 (Homo sapiens) (UniProt Q05397). Nature of the assay: PTK2 protein binding on printed compound slides – biochemical, small-molecule microarray, 635/667 nm fluorescence, BSA, DTT, primary screen (AID 1130).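 Note: composite of spot emission at 667 nm and signal to noise over triplicate slides.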 The settings on record: 635 nm fluorescence, higher = more signal.
Assay [4] deals with Fibrinogen (Alexa647-labelled). Nature of the assay: Alexa647-fibrinogen binding to printed small molecules – biochemical, small-molecule microarray, 635/667 nm fluorescence, artefact control for SMM control-protein annotation, profiling panel (AID 1131).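 Note: z-score merges 667 nm fluorescence with per-spot signal-to-noise over triplicate slides.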 The settings on record: fibrinogen-A647 binding fluorescence, higher = more signal.
The target in assay [5] is Follistatin (Homo sapiens) (UniProt P19883). Put plainly: FST protein binding to printed compounds – biochemical, small-molecule microarray, 635/667 nm fluorescence, primary screen (AID 1132). The settings on record: 635 nm fluorescence, higher = more signal.
Assay [6] addresses Fibroblast growth factor 2 (Homo sapiens) (UniProt P09038). Nature of the assay: basic fibroblast growth factor binding to printed compounds – biochemical, small-molecule microarray, 635/667 nm fluorescence, primary screen (AID 1133). The settings on record: FGF2, fluorescence 635/667, higher = more signal.
Assay [7] in a line: JC-1 mitochondrial potential readout, lung cancer cells – cell-based, A549, JC-1 fluorescence, basal, 24 h, 100 nL, profiling panel (AID 1138).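 Note: A549 lung adenocarcinoma cells under basal conditions with no added stimulus; test concentration not given here.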 The settings on record: higher = more signal.
The next assay has as its system Lefty1. Put plainly: Lefty1 protein binding to printed compounds – biochemical, small-molecule microarray, 635/667 nm fluorescence, primary screen (AID 1139). Conditions: fluorescence 635/667, higher = more signal.
For assay [8], the system named is wheat germ agglutinin (Triticum aestivum), Alexa647-labelled. Put plainly: Alexa647-WGA lectin binding to printed small molecules – biochemical, small-molecule microarray, 635/667 nm fluorescence, artefact control for SMM control-protein annotation, profiling panel (AID 1140).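 Note: score merges 667 nm feature emission with signal to noise over triplicate slides.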 Conditions: WGA-A647 binding, 635 nm fluorescence, higher = more signal.
Assay [9] has as its target Luciferin 4-monooxygenase (Photinus pyralis) (UniProt P08659). Nature of the assay: inhibition of purified Photinus pyralis luciferase – biochemical, luminescence, purified enzyme, 2006 set, primary screen (AID 1141).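 Note: cell-free assay with purified firefly luciferase at 100 ng per well in PBS; test concentration not given here.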 Conditions: purified firefly luciferase, SteadyGlo luminescence, 30 min; higher = more signal, called active from +8 up or from −8 down.
For assay [10], the system named is Wnt5a (protein binding on small-molecule microarray). Put plainly: small molecules binding Wnt5a protein – biophysical, small-molecule microarray, 635/667 nm fluorescence, primary screen (AID 1142).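 Note: fluorescence read at 667 nm with signal to noise per printed feature.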 The settings on record: 635 nm fluorescence, higher = more signal.
Assay [11] can be described thus: ATP-based viability of Huh7 replicon cells – cell-based, CellTiter-Glo luminescence, basal, 48 h, cytotoxicity control for HCV replication inhibitor project, primary screen (AID 1143).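 Note: Huh7 hepatoma cells carrying a hepatitis C replication reporter with no stimulus; test concentration not given here.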 The settings on record: higher = more signal, called active from +8 up or from −8 down.
The nature of assay [12]: Pseudomonas biofilm growth suppression – PAO1 strain, BacTiter-Glo luminescence, LB-PBS, primary screen (AID 1144). Conditions: P. aeruginosa PAO1 biofilm, 12 h, higher = more signal.
The nature of assay [13]: basal CRE-LacZ reporter activity in PC12 – cell-based, unstimulated, primary screen (AID 1145). Conditions: no forskolin, luminescence, 4.5 h, higher = more signal, called active from +8 up or from −8 down.
The nature of assay [14]: forskolin-driven CRE-LacZ activity in PC12 – cell-based, CRE-LacZ reporter, forskolin-stimulated, primary screen (AID 1146).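 Note: PC12 cells with 6xCRE LacZ reporter stimulated by forskolin 10 µM; beta-galactosidase reporter signal reflecting CREB driven transcription.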 The settings on record: luminescence, 4.5 h, higher = more signal, called active from +8 up or from −8 down.
The target of assay [15] is Streptavidin (Streptomyces avidinii) (UniProt P22629). Put plainly: compounds binding control protein streptavidin – biophysical, small-molecule microarray, 635/667 nm fluorescence, artefact control for SMM compound annotation, primary screen (AID 1147).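 Note: signal reflects streptavidin binding to arrayed compounds as a control protein.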 The settings on record: higher = more signal.
Assay [16] can be described thus: probe aInhba binding on compound microarray – biochemical, small-molecule microarray, 635/667 nm fluorescence, primary screen (AID 1148).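 Note: score merges 667nm spot fluorescence with signal-to-noise for antibody binding to printed compounds.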 Conditions: higher = more signal.
Assay [17] addresses Torsin-1A (Homo sapiens) (UniProt O14656). Put plainly: TOR1A wild-type binding on microarray – cell lysate, small-molecule microarray, lysate, 635/667 nm, primary screen (AID 1149). The settings on record: COS7 hTOR1A-WT lysate, 635 nm fluorescence, higher = more signal.
For assay [18] the target is unchanged. Put plainly: torsin A mutant lysate binding on microarrays – cell lysate, small-molecule microarray, COS7 lysate, 635/667 nm fluorescence, primary screen (AID 1150).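 Note: score pools 667 nm emission and signal to noise measuring lysate protein binding.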 Conditions: COS7 hTOR1A mutant lysate, 635 nm fluorescence, higher = more signal.
Assay [19] concerns Sonic hedgehog protein (Shh). Put plainly: Sonic hedgehog microarray binding compounds – biochemical, small-molecule microarray, 635/667 nm fluorescence, primary screen (AID 1151).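 Note: Shh protein binding to compounds spotted on small-molecule microarray slides; score combines spot fluorescence intensity with signal-to-noise across triplicate slides.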 Conditions: 635 nm fluorescence, higher = more signal.

Active and inactive are the calls of the source. Unless noted, the rule behind the calls is not given here.

Fibroblast growth factor 2 (Homo sapiens), sequence (P09038 whole entry, looked up): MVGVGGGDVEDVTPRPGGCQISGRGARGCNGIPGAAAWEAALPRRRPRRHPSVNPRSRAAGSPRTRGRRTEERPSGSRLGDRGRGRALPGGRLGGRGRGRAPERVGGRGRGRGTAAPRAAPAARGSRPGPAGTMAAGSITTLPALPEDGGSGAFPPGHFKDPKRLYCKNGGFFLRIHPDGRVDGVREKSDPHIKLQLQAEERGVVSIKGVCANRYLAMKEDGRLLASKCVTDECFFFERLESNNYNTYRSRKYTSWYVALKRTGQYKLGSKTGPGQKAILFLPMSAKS
Torsin-1A (Homo sapiens), sequence (O14656 whole entry, looked up): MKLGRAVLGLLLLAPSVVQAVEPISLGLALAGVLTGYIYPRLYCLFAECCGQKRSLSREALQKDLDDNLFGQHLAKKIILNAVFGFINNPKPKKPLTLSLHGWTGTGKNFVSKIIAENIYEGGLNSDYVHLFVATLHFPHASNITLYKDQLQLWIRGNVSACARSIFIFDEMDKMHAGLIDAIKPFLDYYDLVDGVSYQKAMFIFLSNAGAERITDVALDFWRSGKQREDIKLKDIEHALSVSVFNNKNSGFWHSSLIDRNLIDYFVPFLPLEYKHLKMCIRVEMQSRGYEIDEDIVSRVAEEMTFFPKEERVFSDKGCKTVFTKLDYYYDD
Streptavidin (Streptomyces avidinii), sequence (P22629 whole entry, looked up): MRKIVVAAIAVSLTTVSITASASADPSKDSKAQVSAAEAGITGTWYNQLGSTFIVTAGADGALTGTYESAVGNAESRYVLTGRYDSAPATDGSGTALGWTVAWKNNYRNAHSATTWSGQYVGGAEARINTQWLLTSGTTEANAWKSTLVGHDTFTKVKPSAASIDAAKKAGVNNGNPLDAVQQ
Focal adhesion kinase 1 (Homo sapiens), sequence (Q05397 whole entry, looked up): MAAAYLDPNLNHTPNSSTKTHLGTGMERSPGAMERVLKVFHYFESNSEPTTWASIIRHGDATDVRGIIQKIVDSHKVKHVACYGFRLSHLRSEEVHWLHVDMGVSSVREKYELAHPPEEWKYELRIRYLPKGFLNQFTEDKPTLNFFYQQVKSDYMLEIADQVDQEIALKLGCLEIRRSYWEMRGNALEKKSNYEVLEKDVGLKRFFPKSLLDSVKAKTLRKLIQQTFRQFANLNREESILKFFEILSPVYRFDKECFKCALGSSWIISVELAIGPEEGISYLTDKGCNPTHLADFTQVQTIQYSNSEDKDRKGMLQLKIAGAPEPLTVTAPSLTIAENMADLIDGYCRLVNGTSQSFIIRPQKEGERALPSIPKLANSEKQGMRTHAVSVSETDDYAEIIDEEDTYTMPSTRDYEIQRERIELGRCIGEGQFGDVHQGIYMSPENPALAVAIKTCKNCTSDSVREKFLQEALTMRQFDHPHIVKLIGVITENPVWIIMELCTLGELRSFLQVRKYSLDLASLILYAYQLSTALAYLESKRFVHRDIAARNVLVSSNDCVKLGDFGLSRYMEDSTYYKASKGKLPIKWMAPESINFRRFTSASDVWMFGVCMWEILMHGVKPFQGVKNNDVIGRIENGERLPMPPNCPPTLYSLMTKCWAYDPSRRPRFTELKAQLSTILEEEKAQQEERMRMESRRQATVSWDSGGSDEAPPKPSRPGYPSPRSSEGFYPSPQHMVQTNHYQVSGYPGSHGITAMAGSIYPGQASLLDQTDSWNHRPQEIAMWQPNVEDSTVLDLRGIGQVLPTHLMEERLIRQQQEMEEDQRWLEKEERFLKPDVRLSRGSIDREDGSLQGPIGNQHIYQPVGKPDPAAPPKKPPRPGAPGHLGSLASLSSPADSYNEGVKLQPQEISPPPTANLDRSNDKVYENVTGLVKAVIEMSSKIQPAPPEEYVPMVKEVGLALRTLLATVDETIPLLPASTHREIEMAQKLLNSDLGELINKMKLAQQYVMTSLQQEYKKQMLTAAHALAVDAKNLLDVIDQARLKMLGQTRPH
Follistatin (Homo sapiens), sequence (P19883 whole entry, looked up): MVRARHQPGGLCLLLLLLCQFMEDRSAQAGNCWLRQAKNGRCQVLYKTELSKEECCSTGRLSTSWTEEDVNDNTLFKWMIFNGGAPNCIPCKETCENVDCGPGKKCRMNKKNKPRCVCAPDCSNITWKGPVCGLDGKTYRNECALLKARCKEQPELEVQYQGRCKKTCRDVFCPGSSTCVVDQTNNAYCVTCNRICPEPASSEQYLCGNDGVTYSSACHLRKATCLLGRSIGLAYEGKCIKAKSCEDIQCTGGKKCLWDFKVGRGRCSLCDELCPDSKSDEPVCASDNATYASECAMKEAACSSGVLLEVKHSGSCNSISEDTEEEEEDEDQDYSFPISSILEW
Luciferin 4-monooxygenase (Photinus pyralis), sequence (P08659 whole entry, looked up): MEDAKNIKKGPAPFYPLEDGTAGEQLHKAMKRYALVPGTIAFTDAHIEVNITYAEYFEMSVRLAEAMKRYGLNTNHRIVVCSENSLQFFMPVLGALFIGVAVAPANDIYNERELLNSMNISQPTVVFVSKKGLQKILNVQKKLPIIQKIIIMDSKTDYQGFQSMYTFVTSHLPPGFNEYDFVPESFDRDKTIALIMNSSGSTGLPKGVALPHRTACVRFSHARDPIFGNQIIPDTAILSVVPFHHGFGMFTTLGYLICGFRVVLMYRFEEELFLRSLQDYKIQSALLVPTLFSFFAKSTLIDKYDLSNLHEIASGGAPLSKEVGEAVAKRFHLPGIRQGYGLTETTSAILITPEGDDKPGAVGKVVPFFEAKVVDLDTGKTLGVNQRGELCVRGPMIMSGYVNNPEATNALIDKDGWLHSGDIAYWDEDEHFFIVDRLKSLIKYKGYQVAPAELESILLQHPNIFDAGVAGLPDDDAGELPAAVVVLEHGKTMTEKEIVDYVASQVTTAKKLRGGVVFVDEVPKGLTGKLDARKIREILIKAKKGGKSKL

As for `CCCC=C(CCC)[C@@H](NC(=O)c1ccc(C(F)(F)F)cc1)c1ccccc1`, the composite z-score in assay [1] is 0.81; in [2], 0.788; in assay [3], 0.0363; in [4] it was 0.0538; in assay [5], 0.0643; in [6], -0.764. In addition, the composite z-score is 0.0969 in the assay with Lefty1; 0.352 in [8]; -0.191 in [10]; 0.233 in assay [15]; 0.208 in [16]; 0.518 with Torsin-1A (Homo sapiens) [17]. The composite z-score is 0.199 in the assay with Torsin-1A (Homo sapiens) [18] and -0.634 in assay [19]. In addition, the z-score in [7] is -2.54; in assay [9] it was 1.2 (inactive); in assay [11], -3.91 (inactive); in assay [12], -0.383 (inactive); in assay [13], 0.962 (inactive); in [14] it was -0.0536 (inactive).
Take `COC(=O)[C@@]1(Cc2ccccc2N=[N+]=[N-])N=C(c2ccc(OCCCO)cc2)O[C@H]1c1ccccc1CN=[N+]=[N-]`: the composite z-score in assay [1] was 1.65; in assay [2] it was 1.02; in assay [3], 0.926; in assay [4] it was 0.168; in assay [5], 1.29; in assay [6] it was 0.609. Also, the composite z-score in the assay with Lefty1 was -0.213; in assay [8], 0.727; in assay [10], 0.171; in [15], -0.46; in assay [16], -0.0102; with Torsin-1A (Homo sapiens) [17], -0.181. For the same compound, the results for the composite z-score (with Torsin-1A (Homo sapiens) [18]; in assay [19]) were -0.303 and 0.144, respectively. The z-score in assay [7] was 1.02; in assay [9] it was -1.76 (inactive); in assay [11] it was -5.31 (inactive); in assay [12], 1.18 (inactive); in [13], 3.33 (inactive); in assay [14] it was -0.412 (inactive).
For the compound `C=CCC(OC(C)=O)[C@@H]1[C@@H](N(Cc2cccc3ccccc23)C(=O)c2ccc(C)cc2)c2cc(OCCCO)ccc2N1C(=O)c1ccc(-c2ccccc2)cc1` (stereo not given in full), the composite z-score in assay [1] was -0.215; in [2], -0.0588; in [3] it was -0.0095; in assay [4] it was -0.5; in [5] it was 0.679; in assay [6], 0.26. Moreover, the composite z-score in the assay on Lefty1 was -0.0451; in assay [8], -0.285; in [10], -0.0459; in assay [15], 0.425; in assay [16] it was -0.0719; in the assay with Torsin-1A (Homo sapiens) [17] it was 0.0621. Besides, the composite z-score was -0.213 with Torsin-1A (Homo sapiens) [18] and 0.0891 in [19]. Besides, the z-score was 2.6 in [7]; -1.18 (inactive) in [9]; -0.552 (inactive) in [11]; 0.528 (inactive) in assay [12]; 0.455 (inactive) in assay [13]; 0.289 (inactive) in assay [14].
As to `O=C1O[C@H](c2ccccc2)[C@H](c2ccccc2)N2[C@H]1[C@@H](C(=O)Nc1nc3ccccc3s1)[C@]1(C(=O)Nc3ccc(C#CC4(O)CCCCCC4)cc31)[C@H]2c1ccc(O)cc1`, the composite z-score is 1.71 in assay [1]; 1.2 in assay [2]; 0.164 in [3]; 1 in assay [4]; 1.29 in [5]; 1.31 in assay [6]. Moreover, the composite z-score in the assay with Lefty1 worked out at 0.666; in assay [8], 0.856; in [10], 0.328; in assay [15], 1.34; in [16] it was 0.293; with Torsin-1A (Homo sapiens) [17], 0.417. Also, the composite z-score with Torsin-1A (Homo sapiens) [18] amounted to 0.164; in assay [19], 1.82. Also, the z-score was -2.35 in assay [7]; -1.27 (inactive) in assay [9]; -0.859 (inactive) in assay [11]; -0.781 (inactive) in [12]; 0.802 (inactive) in assay [13]; 0.3 (inactive) in assay [14].
Turning to `O=C1O[C@H](c2ccccc2)[C@H](c2ccccc2)N2[C@H]1[C@@H](C(=O)NC[C@H](O)c1ccccc1)[C@]1(C(=O)Nc3ccc(C#CC4(O)CCCCCC4)cc31)[C@H]2c1ccc(OCCO)cc1`, the composite z-score in assay [1] came to 2.52; in assay [2] it was 1.2; in assay [3] it was 0.285; in assay [4], 0.641; in assay [5], 1.06; in assay [6] it was 1.04. Moreover, the composite z-score in the assay with Lefty1 was -0.0254; in assay [8] it was 0.959; in [10], 0.288; in assay [15] it was 0.463; in assay [16], 0.0082; in the assay with Torsin-1A (Homo sapiens) [17] it was 0.127. Moreover, the composite z-score is 0.644 with Torsin-1A (Homo sapiens) [18] and 0.756 in [19]. Also, the z-score in assay [7] was -1.2; in assay [9], -1.23 (inactive); in assay [11] it was -5.26 (inactive); in assay [12], -0.37 (inactive); in assay [13] it was -0.231 (inactive); in [14], -0.581 (inactive).

For the origin of these results see PubChem BioAssay.
